“And” between values parts separate entries of the source, which are not always exact repeats. Equal entries are not always repeated. Inconclusive results are not listed. Where a call stands in place of a potency, no number is given. The source made the active and inactive calls. Unless noted, the call rests on the fitted dose curve; in most records, active means well fitted curve in the direction sought with a large enough effect; inconclusive means small, poorly fitted or top-dose-only effect, or another doubt; inactive means no such curve, though single readings can be large; an effect the other way counts as inactive or inconclusive.
Columns and labels:
[1] = biological target: Cellular tumor antigen p53 (Homo sapiens) (UniProt P04637); experiment: Primary qHTS for small molecule compounds that upregulate eGFP-tagged delta133p53alpha (in N-terminal) cells. (AID 2060322); conditions: NCI-H358 eGFP-delta133p53alpha fluorescence, 24 h; activation: active compounds read high; further: nearly all actives have a fitted effect of over 75% in size
Procedure, shortened: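 NCI-H358 cells pre-induced 24 h with 10 ng/ml doxycycline to express N-terminal eGFP-delta133p53alpha, then dosed 24 h at 37C without doxycycline; fixed, Hoechst-stained, GFP intensity by laser scanning cytometry, normalized to DMSO (0%) and 57.5 uM 5-azacytidine (100%).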

[2] = biological target: Cellular tumor antigen p53 (Homo sapiens) (UniProt P04637); experiment: Primary qHTS for small molecule compounds that upregulate eGFP-tagged delta133p53alpha (in C-terminal) cells. (AID 2060324); conditions: NCI-H358 delta133p53alpha-eGFP (C-terminal tag), GFP fluorescence imaging, 24 h; series mostly up to 57.5 µM; further: potency means the concentration at half of the fitted maximal effect
Procedure, shortened: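 NCI-H358 cells pre-induced 24 h with 100 ng/ml doxycycline to express delta133p53alpha-eGFP, then dosed in doxycycline-free medium for 24 h at 37C. Fixed, Hoechst-stained; GFP intensity by laser scanning cytometry, normalized to DMSO wells.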

[3] = biological target: Aldehyde dehydrogenase, mitochondrial (Homo sapiens) (UniProt P05091); experiment: qHTS for Inhibitors of the Aldehyde Dehydrogenase Family (ALDH2) Validation screens (AID 2061302; active means well fitted inhibition curve with a large enough effect; title and protocol of this record describe different tests); conditions: ALDH inhibition qHTS; series mostly up to 42.6 µM
[4] = biological target: Retinaldehyde dehydrogenase 3 (Homo sapiens) (UniProt P47895); experiment: qHTS for Inhibitors of the Aldehyde Dehydrogenase Family (ALDH1A3) Validation screen (AID 2061312); conditions: ALDH1A3 enzyme inhibition qHTS validation, fluorescence; series mostly up to 84.7 µM; further: nearly all actives have a fitted effect of over 45% in size

Sequence of Cellular tumor antigen p53 (Homo sapiens) (P04637 whole entry, looked up): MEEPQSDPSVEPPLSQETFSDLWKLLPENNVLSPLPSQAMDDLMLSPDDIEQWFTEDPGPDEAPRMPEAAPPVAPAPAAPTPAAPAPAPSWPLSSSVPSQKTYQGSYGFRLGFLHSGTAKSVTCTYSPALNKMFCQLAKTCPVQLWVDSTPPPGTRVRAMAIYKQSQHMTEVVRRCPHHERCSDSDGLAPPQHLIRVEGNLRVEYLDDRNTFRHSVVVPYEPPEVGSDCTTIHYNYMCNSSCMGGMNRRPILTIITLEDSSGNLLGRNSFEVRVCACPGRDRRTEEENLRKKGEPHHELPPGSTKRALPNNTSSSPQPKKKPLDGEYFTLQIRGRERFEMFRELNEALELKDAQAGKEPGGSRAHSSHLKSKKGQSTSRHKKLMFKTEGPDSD

Row | SMILES | activation [1] | Potency [2] | Potency [3] | Potency [4]
1 | CCc1cccc2c3c([nH]c12)C(CC)(CC(=O)O)OCC3 (stereo unspecified) | -0.565% (inactive) and -1.6% (inactive) | inactive | inactive | inactive
2 | CCCn1c(=O)c(C)cn2nc(N)nc12 | -37.9% (inactive) | inactive | inactive | inactive
3 | C#C[C@]1(O)CC[C@H]2[C@@H]3CCC4=Cc5oncc5CC4(C)[C@H]3CCC21C (stereo partly specified) | -35.6% (inactive) | inactive | inactive | inactive
4 | CN1C2CC(OC(=O)[C@H](CO)c3ccccc3)CC1C1OC12 (stereo partly specified) | -3.28% (inactive) | inactive | inactive | inactive
5 | Cc1nc2sccn2c(=O)c1CCN1CCC(=C(c2ccc(F)cc2)c2ccc(F)cc2)CC1 | -20.9% (inactive) and -40.8% (inactive) | inactive | inactive | inactive
6 | CC(=O)c1ccc(S(=O)(=O)NC(=O)NC2CCCCC2)cc1 | 3.35% (inactive) and -2.1% (inactive) | inactive | inactive | inactive
7 | OC[C@H]1O[C@H](n2cnc3c(N[C@H]4CCC[C@@H]4O)ncnc32)[C@H](O)[C@@H]1O | -36% (inactive) | inactive | inactive | inactive
8 | O=C1NC(=O)[C@@]2(CCOc3ccc(F)cc32)N1 | -3.95% (inactive) and 3.53% (inactive) | inactive | inactive | inactive
9 | O=C(O)CC[C@@H](C(=O)O)N1C(=O)c2ccccc2C1=O | -14.6% (inactive) | inactive | inactive | inactive
10 | CN(C)CCOC(=O)COc1ccc(Cl)cc1 | -18.4% (inactive) and -20.3% (inactive) | inactive | inactive | inactive
11 | NS(=O)(=O)C#Cc1ccccc1 | 60.6% (inactive) | 30.1 µM (active) | inactive | inactive
12 | OCC1O[C@H](O)C(Cl)C(O)C1O (stereo partly specified) | -8.54% (inactive) | inactive | inactive | inactive
13 | COCCOc1cc2nc[nH]c(=O)c2cc1OCCOC | -30.8% (inactive) | inactive | inactive | inactive
14 | CN(C)C(N)=NCCC[C@H](N)C(=O)O | -10.9% (inactive) | inactive | inactive | inactive
15 | NC(=Nc1ccccc1)NC(=O)c1nc(Cl)c(N)nc1N | -28.9% (inactive) | inactive | inactive | inactive
16 | Cn1cc(C(=O)OCC2CCN(CCNS(C)(=O)=O)CC2)c2ccccc21 | -16.5% (inactive) | inactive | inactive | inactive
17 | O=C(O)CCCCCCCC(=O)O | 17.5% (inactive) and -5.1% (inactive) | inactive | inactive | inactive
18 | O=C(O)c1cccnc1C(=O)O | -17.2% (inactive) | inactive | inactive | inactive
19 | CCCc1c(-c2ccc(O)cc2)nn(-c2ccc(O)cc2)c1-c1ccc(O)cc1 | -36.4% (inactive) | inactive | inactive | inactive
20 | CSc1nc(N)c2ncn([C@@H]3O[C@H](COP(=O)(O)OP(=O)(O)O)C(O)[C@H]3O)c2n1 (stereo partly specified) | -2.39% (inactive) | inactive | inactive | inactive
21 | CCN(CC)CCNC(=O)c1cc(S(C)(=O)=O)ccc1OC | -10% (inactive) and -17.5% (inactive) | inactive | inactive | inactive
22 | COc1cc2nc(N3CCN(C(=O)C4COc5ccccc5O4)CC3)nc(N)c2cc1OC (stereo unspecified) | 6.69% (inactive) and -16.6% (inactive) and -33.1% (inactive) | inactive | inactive | inactive
23 | N#Cc1cc2nc(O)c(O)nc2cc1[N+](=O)[O-] | -30.1% (inactive) | inactive | inactive | inactive
24 | C[C@H]1CC2C3CCC4=CC(=O)C=C[C@]4(C)[C@@]3(Cl)[C@@H](O)C[C@]2(C)[C@@]1(O)C(=O)CO (stereo partly specified) | -21.3% (inactive) | inactive | inactive | inactive
25 | O=c1[nH]ccc2c(O)cccc12 | -33.7% (inactive) | inactive | inactive | inactive
26 | O=S(=O)(c1cccc2c(Cl)cccc12)N1CCCNCC1 | -18.2% (inactive) | inactive | inactive | inactive
27 | S=C(S)OC1CC2CC1C1CCCC21 (stereo unspecified) | -23.4% (inactive) | inactive | inactive | inactive
28 | Nc1nc(Cl)nc2c1ncn2[C@@H]1O[C@H](CO)[C@@H](O)[C@H]1O | -6.39% (inactive) | inactive | inactive | inactive
29 | COC(=O)C(N)Cc1ccc(Cl)cc1 (stereo unspecified) | -12% (inactive) | inactive | inactive | inactive

Source: PubChem BioAssay (NCATS)
